The values that follow come from PubChem BioAssay AID504332 (National Center for Advancing Translational Sciences (NCATS), 2011).

Each structure is given as a SMILES string. Hit rate of the full screen: of about 350,000 compounds, about 31,000 (8.9%) were called active. Another 15% or so got no clear call; they are omitted. The list comes from a sample in which actives are over-represented; it also holds similar structures and randomly drawn compounds. Values without a mark were called inactive. Calls come from the whole dose curve; as a rule, active = well fitted inhibition curve with a large enough effect; inconclusive = small, poorly fitted or top-dose-only effect; inactive = no such curve, though single readings can be large or run the other way.
% is set by controls: 0 for no effect and ±100 for the full control effect; potency is the fitted concentration of half-maximal effect.

In the assay the target is Histone-lysine N-methyltransferase EHMT2 (Homo sapiens) (UniProt Q96KQ7). Description: qHTS Assay for Inhibitors of Histone Lysine Methyltransferase G9a. Note: nearly all actives have a fitted effect of over 75% in size. Particulars: G9a H3K9 monomethylation, AlphaScreen, 2 h; series mostly up to 59 µM; activity, negative = inhibition: at the top concentration. Put shortly: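 Step 1: enzyme (final 20 nM) with compound, 15 min RT. Step 2: substrate peptide 500 nM and SAM 20 uM, 2 h RT. Step 3: anti-H3K9me1 antibody and AlphaScreen beads, 10 min, then plate read.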
Histone-lysine N-methyltransferase EHMT2 (Homo sapiens), sequence (Q96KQ7 913-1193 limits assumed): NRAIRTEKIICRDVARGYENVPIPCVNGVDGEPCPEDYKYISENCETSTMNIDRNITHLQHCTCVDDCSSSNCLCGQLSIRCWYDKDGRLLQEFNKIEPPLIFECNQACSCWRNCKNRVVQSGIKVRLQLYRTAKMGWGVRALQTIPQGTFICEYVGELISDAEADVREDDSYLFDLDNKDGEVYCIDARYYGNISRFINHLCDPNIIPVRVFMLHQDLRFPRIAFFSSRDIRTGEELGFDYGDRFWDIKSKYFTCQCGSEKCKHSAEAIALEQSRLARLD
Consider `CCN1C(=O)[C@H]2[C@@H](c3ccc(-c4ccc(OC)cc4)cc3)N[C@@](Cc3ccccc3)(C(=O)OC)[C@H]2C1=O`, for which the “activity, negative = inhibition” value was -6.39% [at 2.33 µM]. With `Cc1c(CN2CCCCC2)c(O)n(CCO)c(=O)c1C#N`, the Potency is 50.1 µM (active). For the molecule `CC(OC(=O)CN1C(=O)c2ccccc2C1=O)C(=O)c1ccccc1` (centres undefined), the “activity, negative = inhibition” value is 12.8% [at 12.7 µM]. Same read-out and setting: next, `C#CCOCCOCCOCCNc1nc(N2CCN(C(=O)CCCCCCCCCCNC(=O)[C@H]([C@@H](C)CC)n3cc(CCCCN=C(N)N)nn3)CC2)nc(N2CCN(C(=O)CCCCCCCCCCNC(=O)[C@H](CO)n3cc(CCCSC)nn3)CC2)n1`: 10.6% [at 2.33 µM]. For the molecule `Cc1ccc(S(=O)(=O)N2CCN(c3ccccc3)CC2)cc1C`, the activity, negative = inhibition was 2.79% [at 102 µM].

With `Cc1cccc(-c2nc3ccc(C(=O)NCCN4CCN(C)CC4)cc3nc2-c2cccc(C)c2)c1`, the Potency is 70.8 µM (active).

`CCS(=O)(=O)C1=NSC2=NC(=O)/C(=C\c3ccc(OS(=O)(=O)c4ccccc4)cc3)C(=N)N21`: the Potency was 39.8 µM (active).

As to `O=C(Nc1ccc2c(c1)OCCO2)C1CCCC1`, the activity, negative = inhibition was 2.92% [at 12.7 µM]. `CN(C(=O)Cn1nnc(-c2ccc(F)cc2)n1)C1CCS(=O)(=O)C1` (centres undefined): the “activity, negative = inhibition” value was 14.1% [at 12.7 µM].

For `Cc1ccc(S(=O)(=O)N2CCN(C(=O)Cc3sc(C)nc3-c3ccc(F)cc3)CC2)c(C)c1`, the “activity, negative = inhibition” value was -43.6% [at 102 µM]. Still for that read-out and setting: next, `Cn1c(C(=O)N2CCCC(C(=O)NCc3ccccc3)C2)cc2sccc21` (centres undefined): -0.912%; `C=CCC1(C#N)C(=S)NC(C)=C(C(=O)OCC)C1c1ccccc1` (centres undefined): 1.33% [at 102 µM]; `COc1ccc(-c2csc3ncnc(N4CCN(S(=O)(=O)c5cccc(F)c5)CC4)c23)cc1`: -11.1% [at 2.33 µM]. In the case of `Oc1ccc(N=Cc2sc3ccccc3c2Cl)cc1`, the Potency is 10 µM (active). Take `O=C(Nc1ncccc1O)c1ccc(S(=O)(=O)N2CCCCCC2)cc1`: the “activity, negative = inhibition” value was 5.43% [at 102 µM]. On to `O=C(NNC(=S)NC(=O)c1cn(-c2ccccc2)nc1-c1ccccc1)c1ccncc1`, for which the Potency is 25.1 µM (active).

For `Cc1ccc(CNC(=O)c2cc(-c3ccccc3C)n(CC3CC(c4cccc([N+](=O)[O-])c4)=NO3)n2)cc1` (centres undefined), the activity, negative = inhibition was -36.4% [at 2.33 µM]. Consider `Cc1cccc(NC(=O)CN2CCCN(S(=O)(=O)c3ccc(Br)s3)CC2)c1`, for which the Potency was 39.8 µM (active). On to `CCc1cccc(NC(=O)COC(=O)C2CCN(c3ccc(C(F)(F)F)cn3)CC2)c1`, for which the “activity, negative = inhibition” value was 10.8% [at 0.501 µM]. Take `CC1=CC2=NC(=O)/C(=C/c3coc4ccccc4c3=O)C(=N)N2O1`: the Potency is 44.7 µM (active). Turning to `CCOc1ccc(NC(=O)CN(C)C(=O)CCSc2ccc(F)cc2)cc1OCC`, the “activity, negative = inhibition” value is 21% [at 12.7 µM]. For the molecule `CCSc1nnc(NC(=O)c2cc(=O)c3cc(C)c(C)cc3o2)s1`, the “activity, negative = inhibition” value is -6.05%. Same read-out and setting: next, `CC(C)(C)NC(=O)NCc1ccco1`: 9.25% [at 102 µM]; `CCN(CC)C(=O)c1sc(NC(=O)c2ccco2)c(C#N)c1C`: -19.4%; `COc1ccccc1N1CCN(c2ncnc3onc(-c4ccc(F)cc4)c23)CC1`: -23%. On the same count and under the same terms, next, `Cc1ccc(CSCC(=O)N(C)CC(=O)Nc2ccc(C)cc2)cc1`: -0.261% [at 102 µM]; `CCOc1ccccc1CNCc1c(C(=O)O)c(C)n(Cc2ccc(C)cc2)c1C`: -1.87%; `CC(NC(=O)c1ccc(S(=O)(=O)Nc2ccccc2)cc1)c1ccc(S(N)(=O)=O)cc1` (centres undefined): -4.66%.

On to `CCN1C(=O)[C@H]2[C@@H](c3ccc(-c4ccc(F)cc4)cc3)N[C@@](Cc3ccccc3)(C(=O)OC)[C@H]2C1=O`, for which the “activity, negative = inhibition” value was 15.2% [at 2.33 µM]. On the same count and under the same terms, next, `COc1ccc(C(=O)N(Cc2ccccc2)c2ccc(C)cc2)cc1S(=O)(=O)N1CCOCC1`: 8.07% [at 0.501 µM]. Regarding `CC(C)C(=O)N1CCN(CCN=CC2=C(O)CC(c3ccco3)CC2=O)CC1` (centres undefined), the Potency was 50.1 µM (active).

Take `O=C(Nc1ccc2c(c1)OCCO2)c1ccc(Cl)c(S(=O)(=O)N2CCCCC2)c1`: the “activity, negative = inhibition” value is -22.9% [at 12.7 µM]. Same read-out and setting: next, `CCOC(=O)c1ccc(NC(=O)Cc2cccs2)cc1`: 23% [at 102 µM]. Regarding `COc1ccc2c(C)cc(SCC(=O)NCC3CCCO3)nc2c1` (centres undefined), the “activity, negative = inhibition” value is 17.7% [at 2.33 µM].

For the molecule `Cc1ccc(NC(=O)N2CCC(c3nc4c(nnn4Cc4c(F)cccc4Cl)c(=O)[nH]3)CC2)cc1`, the “activity, negative = inhibition” value is -23.2% [at 102 µM]. On the same count and under the same terms, next, `CCOc1ccc(/C=N/Nc2nncc(-c3ccccc3)n2)cc1OC`: 16% [at 102 µM]; `C=CCSc1nc2c(c(=O)[nH]c(=O)n2C)n1Cc1ccccc1`: 30.7% [at 102 µM]. For `COc1ccc(S(=O)(=O)Nc2ccc3cn[nH]c3c2)cc1[N+](=O)[O-]`, the “activity, negative = inhibition” value is -20.9% [at 12.7 µM]. On to `CCC(C)n1c(-c2cc(OC)c(OC)c(OC)c2)nc2nc3ccccc3nc21` (centres undefined), for which the “activity, negative = inhibition” value is -1.08% [at 102 µM]. `CC1CN(c2cc(=O)n(-c3cccc(Br)c3)c(=O)[nH]2)CC(C)O1` (centres undefined): the Potency is 44.7 µM (active).

On to `CCOC(=O)C1=C(C)NC(SC)=NC1c1ccccc1` (centres undefined), for which the Potency was 2 µM (active). `COc1ccccc1CNc1nc(-c2c(C)noc2C)nc2ccccc12`: the activity, negative = inhibition is -6.92% [at 0.501 µM]. Same read-out and setting: next, `CCc1ccc(S(=O)(=O)Nc2cc3c(C(=O)OCc4ccccc4)c(C)oc3c3ccccc23)cc1`: -32.7%; `S=C(NCc1ccco1)NCc1ccccc1Cl`: -7.27% [at 102 µM]; `Cc1c(-c2cccc(Cl)c2)nc2ccccc2c1C(=O)OCC(=O)N(C)C1CCS(=O)(=O)C1` (centres undefined): 3.46%. In the case of `COc1cccc(CNC(=O)c2ccc3c(c2)sc2nc(-c4cccc(OC)c4)cn23)c1`, the “activity, negative = inhibition” value is -1.93%. On the same count and under the same terms, next, `O=C(O)CSc1ccc(S(=O)(=O)N2CCCC2)cn1`: -37.2% [at 2.33 µM]. With `Cc1cc(C)c(S(=O)(=O)n2cc(C(C)C(N)C(=O)O)c3ccccc32)c(C)c1` (centres undefined), the “activity, negative = inhibition” value was 11.6% [at 12.7 µM]. The same measure, in the same setting: as for `c1ccc(CN2CCC(N=C3NN=C(c4ccc5c(c4)OCCO5)CS3)CC2)cc1`, the figure is -3.44% [at 12.7 µM].
